TGFb inhibitor – inhibitors of TGF-b signaling; HepG2 CAGA-GFP TGF-b/SMAD3 reporter, GFP fluorescence, 18 h; TGF-beta stimulated, 500 pg/mL final; 410,000 compounds, 1.2% hits; Potency, µM (series often up to 46.1 µM), without a hit: at the highest dose activity, negative = inhibition, hits mostly inhibitors; also: % is scaled to controls: 0 for no effect and ±100 for the full control effect; nearly all actives have a fitted effect of over 65% in size
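GFP signal (ex488/em500-530) from TGF-beta-stimulated HEPG2 CAGA-GFP cells, 500 pg/mL final, 18 h at 37 degrees C in DMEM plus 1% FBS, normalized to unstimulated and DMSO-stimulated controls.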
ATXN viability – reduces viability in counter-screen for ATXN expression inhibitors | S2 cells (HEK-293 line with an ATXN2-luciferase reporter) viability, CellTiter-Fluor protease fluorescence, 24 h | Potency, µM (titrated, usually from 56.7 µM), actives largely listed as cytotoxic | 400,000 compounds, 0.49% hits | AID 651635; also: nearly all actives have a fitted effect of over 40% in size
ATXN2 expr inh – ATXN2 expression inhibition | HEK-293 ATXN2-luciferase reporter, luminescence, 24 h | 360,000 compounds, 0.72% hits | Potency, µM (doses to about 57 µM), inactives show top-dose activity change, negative = inhibition, hits mostly inhibitors | AID 1745845; also: % is scaled to controls: 0 for no effect and ±100 for the full control effect; nearly all actives have a fitted effect of over 55% in size
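qHTS (up to 57 uM final) was run with 24 h compound exposure of reporter cells at 37 °C. Each well was multiplexed: SteadyGlo luminescence measured ATXN2-luciferase expression after a fluorogenic Gly-Phe-AFC viability readout (25 uM final).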
DT40 TDP1 no CPT – qHTS for Inhibitors of human tyrosyl-DNA phosphodiesterase 1 (TDP1): qHTS in cells in absence of CPT; DT40 Tdp1-/- hTDP1 cells, no CPT, ATP luminescence, 48 h; Potency, µM (titrated, usually from 46.2 µM), for the others: at the top dose activity change, negative = growth inhibition, most hits filed as inhibitors; 420,000 compounds, 15% hits; also: % is scaled to controls: 0 for no effect and ±100 for the full control effect; nearly all actives have a fitted effect of over 55% in size
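Cells were dispensed at 400 per well, compounds added by pin tool, plates incubated ≥48 hr at 37 °C, then CellTiter-Glo added for 30 min at room temperature before luminescence reading. Line: DT40 Tdp1-/- complemented with hTDP1; camptothecin omitted.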
HepG2 tox – HepG2 cytotoxicity, counter-screen for TGF-b inhibitors; HepG2 CAGA-GFP viability, ATP luminescence, 18 h; Potency, µM (titrated, usually from 46.1 µM), inactives show top-dose activity change, negative = cytotoxicity, most hits filed as cytotoxic; 410,000 compounds, 0.76% hits
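HepG2 CAGA-GFP cells (1000/well, DMEM with 1% FBS) received compound, then TGF-beta at 500 pg/mL final, and were incubated 18 hours at 37 degrees C. Viability was read by CellTiter-Glo luminescence. Media-only wells were set as complete cell-killing and DMSO as no toxicity.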
TDP1 cell CPT – growth inhibition of DT40 Tdp1-/-;hTDP1 cells with camptothecin (screen for TDP1 inhibitors); 420,000 compounds, 12% hits; Potency, µM (series often up to 46.2 µM), without a hit: at the highest dose activity change, negative = growth inhibition, most hits filed as inhibitors; chicken DT40 Tdp1-/-;hTDP1 cells + 20 nM CPT, ATP luminescence, 48 h; AID 686979; also: % is scaled to controls: 0 for no effect and ±100 for the full control effect; nearly all actives have a fitted effect of over 55% in size
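Cell growth measured by CellTiter-Glo luminescence after a minimum 48 h, 37 C compound exposure with 20 nM CPT in Tdp1-knockout DT40 cells stably expressing hTDP1, seeded 400/well; qHTS titration format.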
An asterisk follows results filed as active; i = inactive; ? = inconclusive; · = no result shown; [ ] = another dose, or the depositor's remark. Compounds with a hit are over-represented: about 17% of the library has one in this group of screens. Calls follow the shape of the dose curve; as a rule, active = well fitted curve in the direction sought with a large enough effect; inconclusive = small, poorly fitted or top-dose-only effect, or another doubt; inactive = no such curve, though single readings can be large; an effect the other way counts as inactive or inconclusive. Potency is read from the fitted curve at half-maximal effect.

SMILES	TGFb inhibitor	ATXN viability	ATXN2 expr inh	DT40 TDP1 no CPT	HepG2 tox	TDP1 cell CPT
CNC(=O)CCc1ccc(OC)cc1	10%	i	·	-6%	5%	3%
c1ccc(-c2nnc3oc(-c4cccs4)nn23)cc1	?	?	·	12µM*	-45%	23µM*
Cc1ccccc1NCc1cccn1-c1nnc(N2CCC(C)CC2)s1	-11%	i	18%	?	-4%	?
CS(=O)(=O)c1cccc(-c2nnc(NC(=O)CCS(=O)(=O)c3ccccc3)o2)c1	-12%	i	8%	-1%	5%	10%
O=C(COCCOCC(=O)N(c1ccccn1)C1CCCCC1)N(c1ccccn1)C1CCCCC1	-12%	i	2%	-1%	-3%	13%
COc1ccc2[nH]c(=O)c(CN(CC3CCCO3)C(=O)Nc3ccccc3OC)cc2c1 (centres undefined)	1%	i	-6%	10µM*	26%	13µM*
O=C(CN1c2cccc3cccc(c23)S1(=O)=O)Nc1ccc(F)c(F)c1F	-3%	i	-16%	?	10%	?
O=S(=O)(c1ccc2ccccc2c1)n1nc(-c2ccco2)nc1NCc1cccc(Cl)c1	5%	i	4%	?	-2%	?
COc1cccc(C(O)c2ncc(-c3cccc(C(F)(F)F)c3)[nH]2)c1 (centres undefined)	5%	i	2%	?	-1%	?
O=C(NC(=S)N1CCN(C/C=C/c2ccccc2)CC1)c1ccc(Cl)nc1	-22%	i	0%	15µM*	-30%	23µM*
Cc1ccc(CNc2ccc([N+](=O)[O-])cc2C(N)=O)cc1	20%	?	42%	-21%	15%	-24%
COCCn1c(C)cc(C(=O)CSc2cc(C)c3ccc(OC)cc3n2)c1C	?	i	45%	16µM*	-2%	?
CCn1c(SCC(=O)N2CCCc3ccccc32)nc2ccccc2c1=O	-1%	i	-9%	15µM*	-16%	?
CC1CC(C)(C)CC2(C1)NC(=O)N(CC(=O)Nc1cc([N+](=O)[O-])ccc1F)C2=O (centres undefined)	-7%	?	·	10µM*	-9%	15µM*
CC(NC(=O)c1cc2cc(Br)ccc2oc1=N)c1ccccc1 (centres undefined)	-1%	i	-2%	16µM*	20%	16µM*
Cc1cccc(NC(=O)COc2cccc3c2CCN(C)C3=O)c1C	62%	i	15%	?	-4%	?
CS(=O)(=O)c1ccc(Sc2nc3ccccc3s2)c([N+](=O)[O-])c1	?	?	?	13µM*	-39%	10µM*
N#C/C(=C\c1ccccc1)C(=O)NNS(=O)(=O)c1ccc(Br)cc1	5%	?	-5%	3%	-3%	-25%
COc1ccc(OCc2nnc(SCC(=O)Nc3nnc(C4CC4)s3)n2C)cc1	-3%	i	14%	-1%	-6%	2%
Cn1c(-c2ccccc2)c(C(=O)CCl)c2ccccc21	?	7.5µM*	?	3.3µM*	-55%	2.6µM*
COc1ccc(/C=C/C(=O)Nc2ccc3nc4c(c(Nc5ccc(OC)c(OC)c5)c3c2)CCCC4)cc1	4.5µM*	·	·	4.6µM*	5µM*	3.7µM*
Cc1ccc2[nH]c(=O)c(CN(C(=O)c3cccs3)c3ccccc3)cc2c1	?	i	4%	16µM*	11%	?
Cn1cc(CN2CCCC(C(=O)c3cccs3)C2)c(-c2cccc(Cl)c2)n1 (centres undefined)	6%	?	-14%	16µM*	-19%	?
COc1ccc(CCNC(=O)c2ccc3c(c2)N(Cc2ccc(F)cc2)CCS3)c(OC)c1	-14%	i	-13%	13µM*	-20%	15µM*
Cc1cc(N2CCCCC2)nc(NCc2ccccc2)n1	?	?	?	7.3µM*	-5%	10µM*
SMILES	TGFb inhibitor	ATXN viability	ATXN2 expr inh	DT40 TDP1 no CPT	HepG2 tox	TDP1 cell CPT
COc1ccc(N2CCN(CC(=O)N3c4ccccc4CC3C)CC2)cc1 (centres undefined)	0%	i	-27%	?	-3%	0%
CN(C)Cc1c(C(=O)N/N=C/c2ccc(OCc3c(F)cccc3Cl)cc2)nnn1-c1nonc1N	4%	i	-9%	13µM*	-10%	?
Cc1ccc(C2=Nc3ccccc3N(CC(=O)Nc3ccccc3F)C(=O)C2)cc1C	-15%	?	-11%	26µM*	-14%	23µM*
O=C(c1ccc(Cl)c([N+](=O)[O-])c1)N1CCN(C(=O)c2ccco2)CC1	-14%	i	·	-29%	-1%	-10%
O=C1NC(=Nc2ccccc2)S/C1=C\C=C\c1ccco1	0%	?	11%	9.2µM*	4%	8.2µM*
CN(C1=C(N2CCCCC2)C(=O)c2ccccc2C1=O)c1ccccc1	18µM*	?	-8%	21µM*	-26%	15µM*
COCC(=O)N1CCN(c2cccc(C(F)(F)F)c2)CC1	-11%	i	-10%	-23%	-16%	?
COC(=O)C1=C(C)Nc2nnnn2C1c1ccccc1Cl (centres undefined)	-4%	i	14%	-21%	-4%	0%
COC(=O)[C@@]12C[C@@H](CC(=O)N3CCOCC3)C(=O)N(Cc3ccc4c(c3)OCO4)C1=CCC(C)(C)C2	·	·	·	-29%	·	?
O=C(COC(=O)c1ccc(S(=O)(=O)N2CCOCC2)cc1)NCc1ccco1	-5%	i	·	2%	-9%	-22%
CC(C)(C)S(=O)N1Cc2cc(C(=O)N[C@@H]3CCN(Cc4ccccc4)C3)nc(-c3cccc(-c4cc5ccccc5o4)c3)c2[C@@H]1CCO (some centres undefined)	?	?	?	23µM*	-33%	?
CCCCCC(=O)Nc1nc(C)c(-c2csc(Nc3cc(Cl)ccc3OC)n2)s1	?	i	-5%	18µM*	-14%	?
CCOc1ccccc1N(CC(=O)Nc1ccccc1)S(=O)(=O)c1ccccc1	-5%	i	4%	26µM*	-18%	?
COc1ccccc1CNc1ncccn1	19%	i	-3%	0%	10%	23%
C#CCOc1nc2c(c(=O)n(C)c(=O)n2C)n1Cc1ccccc1	?	?	?	12µM*	-45%	12µM*
Cc1ccc(NC(=O)N2CCc3c([nH]c4ccccc34)C2c2ccccc2F)c(Cl)c1 (centres undefined)	-13%	i	48%	23µM*	-18%	?

From PubChem BioAssay
